Test systems include NCI-H23 lung; NCI-H226 lung; NCI-H322M lung; HOP-62 NSCLC; NCI-H460 lung; HOP-92 NSCLC; NCI-H522 lung; A549/ATCC NSCLC; 786-0 renal; COLO 205 colon; DU-145 prostate; K-562 leukemia; MALME-3M melanoma; MDA-MB-231 breast; RXF 393 renal; SF-268 CNS; SF-295 CNS; SF-539 CNS; UACC-257 melanoma; M14 melanoma.
What all share (test): NCI-60 one-dose screen, 48 h (100 = growth as untreated, 0 = no growth, -100 = all killed)
Common to all, as to conditions: 10 µM unless noted

SMILES strings stand for the structures. This is part of a sample that, as a whole, favours compounds with a hit. Of some 83,000 tested, about 20% had one in any assay.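 Step 1: grow cells in 96-well plates. Step 2: add test compound at a single concentration. Step 3: incubate 48 h. Step 4: record percent growth.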 Values without a mark were called inactive. Calls of active or inactive are those of the source. Rule for the calls: active = growth percent below 10; inactive = the rest.

As to `c1ccc(Nc2nc(-c3ccccn3)cs2)nc1`, the growth in the assay on NCI-H23 lung was 19.1%; in the assay on NCI-H226 lung, -9.64% (active); with NCI-H322M lung it was 27.1%; with HOP-62 NSCLC, 16.4%; in the assay on NCI-H460 lung, -9.3% (active); in the assay with HOP-92 NSCLC, 63.6%. The growth in the assay on NCI-H522 lung is 26.3%; with A549/ATCC NSCLC, 11.2%; in the assay with 786-0 renal, -2.41% (active); in the assay with COLO 205 colon, 11.5%; in the assay on DU-145 prostate, 26.5%; in the assay with K-562 leukemia it was 17.2%. Besides, the growth is 9.26% (active) in the assay with MALME-3M melanoma; 38.9% in the assay on MDA-MB-231 breast; -18.8% (active) in the assay with RXF 393 renal; 20.7% with SF-268 CNS; 11.9% with SF-295 CNS; 0.697% (active) with SF-539 CNS. Further, the growth with UACC-257 melanoma is 11.5%; in the assay on M14 melanoma it was -32.8% (active).

In the case of `NS(=O)(=O)c1ccc(-n2nc(C(=O)N/N=C\c3ccc(F)cc3)cc2-c2ccc(Cl)cc2)cc1`, the growth with NCI-H23 lung is 84.2%; in the assay on NCI-H226 lung, 82.7%; in the assay with NCI-H322M lung, 89.6%; in the assay on HOP-62 NSCLC it was 74.1%; with NCI-H460 lung it was 99.4%; in the assay on HOP-92 NSCLC it was 56%. Also, the growth was 78.4% in the assay on NCI-H522 lung; 95.1% in the assay on A549/ATCC NSCLC; 105% in the assay with 786-0 renal; 116% in the assay with COLO 205 colon; 104% in the assay on DU-145 prostate; 87.9% with K-562 leukemia. For the same molecule, the growth in the assay on MALME-3M melanoma is 89.9%; with MDA-MB-231 breast, 74%; in the assay on RXF 393 renal, 89.5%; in the assay with SF-268 CNS, 88.3%; in the assay with SF-295 CNS, 97%; with SF-539 CNS, 88.1%. In addition, the results for the growth in the assay with UACC-257 melanoma and in the assay on M14 melanoma were 101% and -85.9% (active), respectively.

As for `O=C(NCCCNc1cc(-c2cn(-c3ccccc3)nc2-c2cccc(O)c2)ccn1)c1ccc(F)cc1`, the growth is 42% in the assay with NCI-H23 lung; 58.9% in the assay on NCI-H226 lung; 62.8% with NCI-H322M lung; 26.2% with HOP-62 NSCLC; 27.9% in the assay on NCI-H460 lung; 14.4% in the assay with HOP-92 NSCLC. Besides, the growth in the assay on NCI-H522 lung is 9.35% (active); in the assay with A549/ATCC NSCLC, 16.1%; with 786-0 renal, -49.4% (active); in the assay on COLO 205 colon, -59.1% (active); in the assay on DU-145 prostate it was 48.4%; in the assay on K-562 leukemia, 0.281% (active). The growth in the assay on MALME-3M melanoma was -12.1% (active); in the assay with MDA-MB-231 breast, -13.6% (active); in the assay with RXF 393 renal, 15.9%; in the assay on SF-268 CNS it was 31.3%; with SF-295 CNS it was -4.5% (active); in the assay on SF-539 CNS, 13.9%. Further, the growth in the assay on UACC-257 melanoma was -51.7% (active); in the assay with M14 melanoma, -41.8% (active).

Regarding `O=C(/C=C/c1ccc(Cl)nc1)c1ccc(Cl)cc1Cl`, the growth with NCI-H23 lung is 105%; with NCI-H226 lung, 103%; in the assay on NCI-H322M lung it was 99.8%; in the assay with HOP-62 NSCLC, 106%; in the assay on NCI-H460 lung, 98%; with HOP-92 NSCLC, 110%. The growth in the assay on NCI-H522 lung was 38.7%; in the assay with A549/ATCC NSCLC, 94.4%; in the assay on 786-0 renal it was 86.8%; with COLO 205 colon, 111%; with DU-145 prostate, 108%; in the assay on K-562 leukemia, 7.65% (active). The growth in the assay on MALME-3M melanoma is 105%; with MDA-MB-231 breast, 107%; in the assay with RXF 393 renal, 104%; in the assay with SF-268 CNS, 102%; in the assay on SF-295 CNS it was 91.1%; in the assay with SF-539 CNS, 107%. Further, the growth was 94.5% in the assay with UACC-257 melanoma and 97.6% with M14 melanoma.

`CCCCc1ccc(Nc2ccc(Nc3ccc(CCCC)cc3S(=O)(=O)O)c3c2C(=O)c2ccccc2C3=O)c(S(=O)(=O)O)c1`: the growth with NCI-H23 lung is 91.3%; with NCI-H226 lung, 79.7%; in the assay on NCI-H322M lung, 96.3%; in the assay with HOP-62 NSCLC, 99.5%; in the assay on NCI-H460 lung it was 104%; in the assay with HOP-92 NSCLC it was 59.4%. Further, the growth in the assay with NCI-H522 lung is 65%; in the assay with A549/ATCC NSCLC it was 102%; in the assay on 786-0 renal it was 117%; with COLO 205 colon, 101%; in the assay with DU-145 prostate, 107%; in the assay on K-562 leukemia, 114%. Further, the growth in the assay on MALME-3M melanoma is 110%; in the assay on MDA-MB-231 breast, 83.1%; in the assay on RXF 393 renal it was 95%; in the assay with SF-268 CNS it was 99.7%; in the assay with SF-295 CNS it was 101%; in the assay with SF-539 CNS, 96.5%. The growth is 88.3% in the assay with UACC-257 melanoma and 101% with M14 melanoma.

As to `CC(=O)N1N=C(c2ccc(Nc3nc(Nc4ccc(F)cc4)nc(Nc4ccc(F)cc4)n3)cc2)CC1c1cccc([N+](=O)[O-])c1` (stereo not given), the growth is 78.9% with NCI-H23 lung; 101% in the assay with NCI-H226 lung; 85.6% in the assay on NCI-H322M lung; 82% in the assay on HOP-62 NSCLC; 102% in the assay on NCI-H460 lung; 71.2% in the assay with HOP-92 NSCLC. For the same molecule, the growth with NCI-H522 lung is 77%; in the assay with A549/ATCC NSCLC, 91.1%; with 786-0 renal, 86.4%; in the assay on COLO 205 colon, 84.9%; in the assay with DU-145 prostate it was 106%; in the assay on K-562 leukemia, 76.7%. Further, the growth is 91.3% with MALME-3M melanoma; 84.6% in the assay on MDA-MB-231 breast; 81.4% with RXF 393 renal; 103% in the assay with SF-268 CNS; 482% with SF-295 CNS; 92.9% in the assay on SF-539 CNS. The growth was 115% in the assay on UACC-257 melanoma and 94.1% in the assay on M14 melanoma.

In the case of `O=C1Nc2ccc(F)cc2C12Nc1cc(Cl)ccc1S2` (stereo not given), the growth with NCI-H23 lung is 80.1%; in the assay on NCI-H226 lung, 108%; in the assay on NCI-H322M lung it was 84.6%; with HOP-62 NSCLC, 111%; in the assay on NCI-H460 lung it was 89.5%; with HOP-92 NSCLC it was -5.66% (active). For the same molecule, the growth was 90.9% in the assay on NCI-H522 lung; 94.9% in the assay on A549/ATCC NSCLC; 105% in the assay with 786-0 renal; 112% in the assay on COLO 205 colon; 101% in the assay on DU-145 prostate; 48.6% in the assay with K-562 leukemia. The growth is 88.6% in the assay with MALME-3M melanoma; 88.1% in the assay with MDA-MB-231 breast; 110% with RXF 393 renal; 100% in the assay with SF-268 CNS; 89.8% in the assay on SF-295 CNS; 93.8% with SF-539 CNS. Moreover, the growth with UACC-257 melanoma is 109%; in the assay with M14 melanoma, 90.9%.

As for `CNC(=O)CCN1CCN(CC/C=C2\c3ccccc3Sc3ccc(Cl)cc32)CC1`, the growth in the assay on NCI-H23 lung is 91%; in the assay with NCI-H226 lung it was 121%; in the assay with NCI-H322M lung it was 74.8%; in the assay with HOP-62 NSCLC, 102%; in the assay on NCI-H460 lung it was 92.6%; in the assay with HOP-92 NSCLC it was -4.86% (active). In addition, the growth is 85% in the assay with NCI-H522 lung; -27.4% (active) in the assay on A549/ATCC NSCLC; 75.9% in the assay with 786-0 renal; 85.8% with COLO 205 colon; 90.5% in the assay with DU-145 prostate; 32.4% with K-562 leukemia. The growth with MALME-3M melanoma was 98%; with MDA-MB-231 breast it was 102%; in the assay on RXF 393 renal it was 21.6%; with SF-268 CNS, 77.5%; with SF-295 CNS, 98.5%; with SF-539 CNS, 97.3%. Further, the growth with UACC-257 melanoma is -30.9% (active); in the assay with M14 melanoma, 81.3%.
